About 83,000 compounds went through this panel and 20% of them were active in at least one assay; those are over-represented in the sample as a whole.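 Testing used 96-well plates and a 48-hour single-concentration exposure. Example: -40 means 40% of the starting cells died.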 A number with no mark means an inactive call. The source made the active and inactive calls. Rule for the calls: active = growth percent below 10; inactive = the rest.
Key:
Experiment in all cases: NCI-60 one-dose screen, 48 h (100 = growth as untreated, 0 = no growth, -100 = all killed)
Details in all cases: 10 µM unless noted
SK-MEL-2 melanoma = tested on: SK-MEL-2 melanoma
EKVX NSCLC = tested on: EKVX NSCLC
SN12C renal = tested on: SN12C renal
UO-31 renal = tested on: UO-31 renal
TK-10 renal = tested on: TK-10 renal
ACHN renal = tested on: ACHN renal
CAKI-1 renal = tested on: CAKI-1 renal
A498 renal = tested on: A498 renal
CCRF-CEM leukemia = tested on: CCRF-CEM leukemia
MOLT-4 leukemia = tested on: MOLT-4 leukemia

| SMILES | growth (SK-MEL-2 melanoma) | growth (EKVX NSCLC) | growth (SN12C renal) | growth (UO-31 renal) | growth (TK-10 renal) | growth (ACHN renal) | growth (CAKI-1 renal) | growth (A498 renal) | growth (CCRF-CEM leukemia) | growth (MOLT-4 leukemia) |
| --- | --- | --- | --- | --- | --- | --- | --- | --- | --- | --- |
| COc1ncc(-c2ccc3ncnc(Nc4cccc(Cl)c4)c3c2)cc1N(S(C)(=O)=O)S(C)(=O)=O | 77.4% | 30% | 64.5% | 25.9% | 5.88% (active) | 22% | 26.8% | 49.6% | 86.8% | 69.9% |
| O=C1OC(c2ccccc2)=N/C1=C\c1ccc([N+](=O)[O-])cc1 | 105% | 99.9% | 100% | 91.7% | 97.4% | 102% | 91.5% | 87.4% | 114% | 102% |
| C=C1C(=O)O[C@H]2[C@H]1CC/C(COC(=O)NCCc1ccc(OC)cc1)=C\CC[C@@]1(C)O[C@@H]21 | 63.4% | 53.3% | 11.7% | -82.8% (active) | -7.32% (active) | -6.86% (active) | -2.71% (active) | 62% | 3.44% (active) | 2.83% (active) |
| O=C(Cc1n[nH]c(=O)c2ccccc12)OCc1c(Cl)cccc1Cl | 35.5% | 154% | 102% | 103% | 99% | 74.7% | 107% | 91.3% | 61% | 32.9% |
| Cc1cc(C(=O)CSc2nc3ccccc3c(=O)[nH]2)c(C)n1C | 87.9% | 94.9% | 95.4% | 38.9% | 93.1% | 107% | 95.9% | 74.6% | 87.2% | 118% |
| Cc1ccccc1C(=O)c1ccccc1C(=O)O | 124% | 105% | 105% | 89.7% | 96.5% | 111% | 88.8% | 126% | 103% | 99.5% |
| CC(C)(C)c1cn2cccc(C(=O)N3CCN(CC(=O)Nc4ccc(Cl)cc4C(=O)c4ccccc4Cl)CC3)c2n1 | 65.4% | 40.8% | 72.6% | 47% | 69% | 44.8% | 67.5% | -0.735% (active) | 27.9% | 16.4% |
| COc1ccc2c(c1)C=CC(C#N)N2C(=O)c1ccccc1 (stereo not given) | 67.4% | 49.8% | 38.4% | 53% | 70.9% | 33.9% | 23.6% | -5.22% (active) | 15.2% | 11.9% |
| O=C(Nc1ccc(F)c(Cl)c1)c1n[nH]c(=O)c2ccccc12 | 74.8% | 123% | 98.1% | 106% | 157% | 89.1% | 89.5% | 103% | 105% | 97.2% |
| COc1cc(Br)c(OC)cc1Br | 101% | 76% | 110% | 60.4% | 140% | 92.4% | 85.2% | 88.7% | 116% | 98.3% |

— PubChem BioAssay (NCI)
